# PubChem BioAssay AID1259370 (Center for Chemical Genomics, University of Michigan, 2018)
# Hit rate of the full screen: of about 94,000 compounds, about 680 (0.72%) were called active. Many of the other results were omitted from the sample, so actives are more common in it than they were. Values without a mark were called inactive. No stated cut-off is given here; in the data, active means z-score above about 3.2; inactive means the rest.
# Target: M-phase inducer phosphatase 2 (Homo sapiens) + Cyclin-dependent kinase 2 (Homo sapiens) + Cyclin-A2 (Homo sapiens) (UniProt P30305+P24941+P20248)
# Assay: primary biochemical HTRF screen for blockers of M-phase inducer phosphatase 2 binding to CDK2/cyclin A (AID 1259370)
# Conditions: HTRF CDC25B-CDK2/CyclinA binding, anti-His/anti-Flag; hits give high values
row,Structure (SMILES),z-score
1,CCCCN(CC)C(=O)c1nn(C)c2c1COc1ccccc1-2,-1.21
2,O=C1c2cccnc2C(=O)N1c1ccc(-c2nc3ccccc3o2)cc1,1.03
3,Cc1ccc(N(CC(=O)NC(C(C)C)C(C)C)S(C)(=O)=O)cc1Cl,-1.52
4,CCOC(=O)C1=C(C)NC2=C(C(=O)CC(c3cccs3)C2)C1c1cc(Br)ccc1F (stereo not given),-0.66
5,COc1ccc(-c2ccc(Cc3nc(-c4ccc(OC)cc4)no3)cc2)cc1,-3.73
6,CCOC(=O)C1=C(C)NC2=C(C(=O)c3ccccc32)C1c1cccc(F)c1 (stereo not given),-1.68
7,COc1ccc(-c2noc(COc3cc(C)cc(C)c3C)n2)cc1OC,1.44
8,Cc1ccc(S(=O)(=O)c2nc(S(=O)(=O)c3ccccc3)sc2NCc2ccccn2)cc1,0.49
9,Cc1[nH]c2ccccc2c1C1(O)C(=O)N(Cc2cccs2)c2ccc(Br)cc21 (stereo not given),1.66
10,COc1cc(C2CC(=O)Nc3c2cc(Br)c2ccccc32)ccc1O (stereo not given),-0.73
11,CCOc1ccc(OCCSc2nc3ccccc3n2CC(=O)O)cc1,-2.11
12,CCC(C)N(CCNC(=O)Nc1cn(C)c(=O)c2ccccc12)Cc1ccco1 (stereo not given),12.3 (active)
13,CCCCCCn1c(C2CCCO2)nc2ccccc21 (stereo not given),-2.17
14,CCOC(=O)c1c(NC(=O)Nc2cccc(Cl)c2)sc2c1CCCC2,-0.86
15,Clc1ccc(C=NCc2cccnc2)c(Cl)c1,0.36
16,O=C(O)C1CCCN(c2cnccn2)C1 (stereo not given),0.23
17,CC1CCN(c2cc(NCC(=O)O)c3c4c(onc24)-c2ccccc2C3=O)CC1,13.8 (active)
18,CCCc1cc(-c2n[nH]c(C)c2-c2ccc3c(c2)OCCO3)c(O)cc1O,1.36
19,CC1=C(C(N)=O)C(c2cccc(O)c2)n2nc(SCc3ccccc3F)nc2N1 (stereo not given),-0.38
20,Cc1cc(C)cc(NS(=O)(=O)c2ccc3c(c2)n(C)c(=O)n3C)c1,-1.42
21,Cn1c(=O)n(C)c2cc(S(=O)(=O)Nc3ccc(F)cc3)ccc21,-0.14
22,CCC(C)NC(=O)C1=CC(c2cccs2)=NS(=O)(=O)N1C (stereo not given),-1.72
23,C#CCSc1nc2c(c(=O)[nH]1)C(c1ccc(OCCCC)cc1)CC(=O)N2 (stereo not given),-1.04
24,O=C(/C=C/c1ccc(-c2ccccc2[N+](=O)[O-])o1)Nc1cc(Cl)c(Cl)cc1Cl,3.71 (active)

row,Structure (SMILES),z-score
1,O=C1C2N=NN(Cc3cccc(F)c3)C2C(=O)N1c1ccccc1 (stereo not given),0.2
2,NC(=O)C1CCN(C(=O)C(=O)c2c[nH]c3ccccc23)CC1,-2.56
3,O=C(c1cccnc1)N(c1ccc2oc(=O)sc2c1)S(=O)(=O)c1ccccc1,-1.85
4,CCOc1cc(-n2cnnn2)c(OCC)cc1N,14.4 (active)
5,Cc1ccc2nc(C3=C(O)CN(c4cc(Cl)ccc4C)C3=N)[nH]c2c1,-2.12
6,COC(=O)C1=C(C)NC2=C(C(=O)c3ccccc32)C1c1ccc(OC)cc1 (stereo not given),1.16
7,CCOC(=O)c1c(C)n(C)c2cc3c(cc12)OC(=O)C3(O)C(F)(F)F (stereo not given),-2.18
8,Cn1c(=O)c2c(-c3cccc(Br)c3)n(C(CO)(CO)CO)cc2n(C)c1=O,0.09
9,COc1ccc2cc3c(N)nn(C(=O)Cn4c(=O)oc5ccccc54)c3nc2c1,-0.84
10,CCN1CCCC1CNC(=O)c1nnc(CS(=O)(=O)c2ccccc2)o1 (stereo not given),7.59 (active)
11,CCOC(=O)CNC(=O)N1CCCC1c1ccco1 (stereo not given),-1.79
12,Cc1ccc2oc(-c3cccc(N4C(=O)c5cccnc5C4=O)c3)nc2c1,16 (active)
13,CCOC(=O)N1CCC(c2cc(=O)n(-c3ccccc3)[nH]2)CC1,7.05 (active)
14,CC(C)(C)c1cn2c3ccccc3n(CCN3CCOCC3)c2n1,0.1
15,Cc1ccccc1-c1noc(CSc2nnc(-c3ccncc3)n2-c2ccccc2)n1,-0.18
16,C=CCN(c1ccccc1)S(=O)(=O)c1cc(Br)cc2c1N(C(C)=O)C(C)C2 (stereo not given),0.27
17,c1cc(CNCc2ccc3c(c2)OCO3)ccn1,-0.83
18,Cc1nc2sccn2c(=O)c1S(=O)(=O)N1CCOCC1,-0.79
19,Fc1ccc(C(Nc2ccccc2)c2nnc(-c3ccccc3)o2)cc1 (stereo not given),0.64
20,COC(=O)c1ccc(N2CSC3=C(C#N)C(c4ccc(Cl)cc4)CC(=O)N3C2)cc1 (stereo not given),7.06 (active)
21,CCSc1nc(-c2ccc(Cl)cc2)c(C#N)c(=O)[nH]1,-0.88
22,O=S(=O)(NCc1ccccc1)c1ccc(-c2ccc(S(=O)(=O)NCc3ccccc3)cc2)cc1,-0.47
23,CC(C)CC(=O)Nc1ccc2nsnc2c1,-1.58
24,O=C(Nc1ccc(F)cc1)N1CCC(n2c(=O)[nH]c3ccccc32)CC1,-3.87

row,Structure (SMILES),z-score
1,N#CC1=C(N)OC2=C(C(=O)CCC2)C1c1cccc(O)c1 (stereo not given),-0.34
2,O=C(O)CSc1nc2ccccc2c(=O)n1Cc1ccco1,-1.25
3,Cc1n[nH]c(=O)c2nn(-c3ccccc3)c(C)c12,0.76
4,COc1ccccc1-c1nc(SCC(=O)c2ccc(Br)cc2)n[nH]1,-0.98
5,Cc1nc(N2CCCCC2)cc(N2CCN(S(=O)(=O)c3ccc(F)cc3)CC2)n1,-1.52
6,CCCc1nc(C)cc(N2CCOCC2)n1,-1.62
7,O=C(CSc1ncnc2nc[nH]c12)c1ccc(O)c(O)c1,2.58
8,COc1ccccc1-c1nnc(SCc2ccc(F)cc2)o1,1.82
9,CCOc1cccc2c1N[C@@H](c1ccc(C(=O)O)cc1)[C@H]1CC=C[C@@H]21,11.8 (active)
10,CCN1CCN(c2c(C(=O)c3ccccc3)cnc3cc4c(cc23)OCCO4)CC1,2.74
11,CC1CC(C)CN(C(=O)C(=O)c2c[nH]c3ccccc23)C1 (stereo not given),-1.24
12,Nc1ncnc2nc(SCC(=O)NCc3ccco3)[nH]c12,-1.28
13,CCSc1ncc(Cl)c(C(=O)Nc2nc(C)c(C(=O)OCC(C)C)s2)n1,-1.22
14,Cc1nc(N)[nH]c(=O)c1Br,0.46
15,COc1cc(C2CC(=O)N3CN(c4ccccc4)CSC3=C2C#N)ccc1O (stereo not given),0.52
16,O=C(O)C1C2CCC(O2)C1C(=O)N1CCN(c2ccccc2)CC1 (stereo not given),-0.45
17,NC(=O)c1c(NC(=O)c2ccc(Br)o2)sc2c1CCCC2,-10.5
18,Cc1ccc(Cn2c(=O)c(C#N)cc3c(=O)n4ccccc4nc32)cc1,-2.86
19,O=C(C1CCN(S(=O)(=O)c2cccs2)CC1)N1CCN(c2ccccc2Cl)CC1,-0.01
20,COc1ccc(-c2n[nH]c3c2C(c2cccc(Br)c2)NC3=O)cc1 (stereo not given),0.39
21,Cn1c(=O)n(CCc2ccccc2)c(=O)c2c3c(sc21)COC(C)(C)C3,-1.21
22,O=C1c2ccc3c4c(ccc(c24)C(=O)N1c1ccccc1)C(=O)N(c1ccccc1)C3=O,-2.52
23,COc1cccc(-c2cn3nc(C)sc3n2)c1,-1.51
24,CCOC(=O)c1c(N)sc2c1CCN(C(C)=O)C2,-2.08

row,Structure (SMILES),z-score
1,CN1C(=O)c2ccccc2C(C(=O)Nc2ccc3c(c2)OCO3)C1c1cn(C)c2ccccc12 (stereo not given),-2.4
2,O=C(C(=O)N1CCc2ccccc2C1)c1c[nH]c2ccccc12,10.4 (active)
3,COc1ccc(-n2cnc3cc(NCc4ccco4)ccc32)cc1,-1.6
4,Cc1nn(C(C)C(=O)NCc2ccco2)c(=O)c2cc3occc3n12 (stereo not given),-0.04
5,CCOc1ccc(C2CC(=O)Nc3nc(SC)[nH]c(=O)c32)cc1OC (stereo not given),-2.13
6,CC(C)C(=O)Nc1sc2c(c1C(=O)O)CCCC2,-2.62
7,Cc1ccc(NS(=O)(=O)C2CCS(=O)(=O)C2)cc1Cl (stereo not given),-1.16
8,CCC12CN3CC(CC)(CN(C1)C3c1cccc(N)c1)C2=O (stereo not given),-0.44
9,CN1CCN(c2cc(NCCCC(=O)O)c3c4c(onc24)-c2ccccc2C3=O)CC1,0.14
10,CCCCn1c(CCNC(=O)C(C)(C)C)nc2ccccc21,0.64
11,Cc1nc(C)c(C(=O)Nc2nnc(CC(C)C)s2)s1,-0.08
12,COc1ccc(S(=O)(=O)N(C(=O)c2ccncc2)c2ccc3oc(=O)sc3c2)cc1OC,-3.46
13,CCC(C)NC(=O)C1CCN(C(=O)c2sccc2-n2cccc2)CC1 (stereo not given),-1.11
14,C#CCSc1nc2c(c(=O)[nH]1)C(c1ccc(O)c(O)c1)CC(=O)N2 (stereo not given),19 (active)
15,Cc1nc2ccccc2nc1NO,1.05
16,N=C1C(c2nc3ccccc3[nH]2)=C(O)CN1c1ccc(Oc2ccccc2)cc1,1.4
17,O=C(Nc1ccc(O)c(-c2nc3ccccc3s2)c1)C(c1ccccc1)c1ccccc1,-2.45
18,COC(=O)C1=C(OC(=O)COc2ccccc2)c2ccccc2S(=O)(=O)N1C,-1.66
19,COc1cc(NC(=O)c2nn3c(C(F)(F)F)cc(-c4cccs4)nc3c2Cl)cc([N+](=O)[O-])c1,-3.72
20,NC(=O)C1CCN(CC(O)COc2ccc(Cl)c(Cl)c2)CC1 (stereo not given),-0.09
21,COc1ccc(-c2csc(-c3cc4c([nH]c3=O)CC(c3ccc(OC)c(OC)c3)CC4=O)n2)cc1 (stereo not given),-1.19
22,O=C(c1cccnc1)N(c1cc2sc(=O)oc2c2ccccc12)S(=O)(=O)c1ccccc1,12.3 (active)
23,CC1=Nc2ccccc2-c2nnc(SCc3ccccc3F)nc2O1,-1.63
